The supplement of paper PMC12669032
Several values for one entry are separate records, joined by “and”; a condition that tells them apart may be missing. Equal entries are not always repeated. A number with no mark means an inactive call.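 The calls were made as follows: active = AUC reduced over 20% with Padj below 0.05 in at least 2 of 3 replicates; inactive = otherwise.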

Tested on: Bacteroides thetaiotaomicron
Experiment: growth AUC relative to DMSO control (median of replicates) (fraction); higher = more growth (less inhibition), active = hit call of the paper
Settings: 20 µM; 24 h
In short: (§1)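 Three biological replicates, each grown on a separate day, were combined as a median for every value. In each, a gut bacterial monoculture in mGAM started at OD600 0.05 and grew anaerobically at 37 °C with 20 µM compound (1% DMSO), with OD600 read hourly over 24 h. Area under the growth curve was normalised against the plate median of solvent-only wells, or against row and column medians on the industrial chemical plate, after the minimum OD was set to 0.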

| Structure (SMILES) | growth AUC |
| --- | --- |
| COP(N)(=O)SC (stereo not drawn) | 1.04 |
| COc1cc(OC)n2nc(S(=O)(=O)Nc3c(Cl)ccc(C)c3Cl)nc2n1 | 0.99 |
| CC(C)N(C(=O)SCC(Cl)=C(Cl)Cl)C(C)C | 0.999 |
| O=S(=O)(c1ccc(O)cc1)c1ccc(O)cc1 | 0.996 |
| CN(C)NC(=O)CCC(=O)O | 0.998 |
| CCN(CC)c1nc(C)cc(OP(=S)(OC)OC)n1 | 0.945 |
| Clc1cccc(Cl)c1Cl | 1.02 |
| CCN(CC)C(=S)[S-].O.O.O.[Na+] | 0.848 |
| C#CCC1=C(C)C(OC(=O)C2C(C=C(C)C)C2(C)C)CC1=O (stereo not drawn) | 1.01 |
| CCOc1ccccc1OS(=O)(=O)NC(=O)Nc1nc(OC)cc(OC)n1 | 1.01 |
| CNC(=O)Oc1cc(C)cc(C(C)C)c1 | 0.967 |
| CCCCN(CC)c1c([N+](=O)[O-])cc(C(F)(F)F)cc1[N+](=O)[O-] | 1.02 |
| O=C(O)CCl | 1 |
| CC[C@H](C)[C@H]1O[C@]2(C=C[C@@H]1C)C[C@@H]1C[C@@H](C/C=C(\C)[C@@H](O[C@H]3C[C@H](OC)[C@@H](O[C@H]4C[C@H](OC)[C@@H](NC)[C@H](C)O4)[C@H](C)O3)[C@@H](C)/C=C/C=C3\CO[C@@H]4[C@H](O)C(C)=C[C@@H](C(=O)O1)[C@]34O)O2.O=C(O)c1ccccc1 | 0.812 |
| CON(C)C(=O)Nc1ccc(Cl)c(Cl)c1 | 1 |
| CCCCOC(=O)[C@@H](C)Oc1ccc(Oc2ccc(C#N)cc2F)cc1 | 0.954 |
| Clc1cc(Cl)c(Cl)c(Cl)c1 | 0.997 |
| CN(C)C(=O)Nc1cccc(C(F)(F)F)c1 | 0.967 |
| CN(C)C(=O)Nc1cccc(OC(=O)NC(C)(C)C)c1 | 0.958 |
| CCOP(=O)(NC(C)C)Oc1ccc(SC)c(C)c1 (stereo not drawn) | 0.998 |

| Structure (SMILES) | growth AUC |
| --- | --- |
| ClCC(Br)CBr (stereo not drawn) | 1 |
| O=[N+]([O-])c1c(Cl)c(Cl)cc(Cl)c1Cl | 1.04 |
| CCS(=O)c1c(C#N)nn(-c2c(Cl)cc(C(F)(F)F)cc2Cl)c1N (stereo not drawn) | 0.961 |
| CNC(=O)Oc1cccc2c1OC(C)(C)C2O (stereo not drawn) | 1.01 |
| CCOP(=O)(SC(C)CC)N1CCSC1=O (stereo not drawn) | 0.992 |
| CCOP(=O)(OCC)ON1C(=O)c2cccc3cccc(c23)C1=O | 0.736 (active) |
| O=C(O)C(F)(F)C(F)(F)C(F)(F)C(F)(F)C(F)(F)C(F)(F)F | 1 |
| O=S1OC[C@@H]2[C@H](CO1)[C@]1(Cl)C(Cl)=C(Cl)[C@@]2(Cl)C1(Cl)Cl (stereo partly drawn) | 0.959 and 0.894 |
| O=C(O)c1ccccc1C(=O)Nc1cccc2ccccc12 | 1.01 |
| CCCCN(CCCC)SN(C)C(=O)Oc1cccc2c1OC(C)(C)C2 | 1.04 |
| C[n+]1ccc(-c2cc[n+](C)cc2)cc1.O.[Cl-].[Cl-] | 0.996 |
| CCC(C)(CC)c1cc(NC(=O)c2c(OC)cccc2OC)on1 | 0.959 |
| CNC(=O)Oc1cc(C)c(SC)c(C)c1 | 1.01 |
| COC(=O)C(C)(Cl)Cl | 1.04 |
| Cc1cc(Cl)ccc1N=CN(C)C | 1.03 |
| Nc1cc(Cl)cc(Cl)c1 | 1.01 |
| CCCCCCCCCc1ccc(O)cc1 | 1.01 |
| COc1c(Cl)ccc(Cl)c1Cl | 1.01 |
| CC(C)(C)c1cc([N+](=O)[O-])cc([N+](=O)[O-])c1O | 0.837 |

Tested on: Bacteroides uniformis
Experiment: as above
Settings: 20 µM; 24 h
In short: as §1

| Structure (SMILES) | growth AUC |
| --- | --- |
| COP(N)(=O)SC (stereo not drawn) | 1.03 |
| COc1cc(OC)n2nc(S(=O)(=O)Nc3c(Cl)ccc(C)c3Cl)nc2n1 | 0.964 |
| CC(C)N(C(=O)SCC(Cl)=C(Cl)Cl)C(C)C | 0.989 |
| O=S(=O)(c1ccc(O)cc1)c1ccc(O)cc1 | 0.987 |
| CN(C)NC(=O)CCC(=O)O | 0.992 |
| CCN(CC)c1nc(C)cc(OP(=S)(OC)OC)n1 | 0.976 |
| Clc1cccc(Cl)c1Cl | 1.01 |
| CCN(CC)C(=S)[S-].O.O.O.[Na+] | 1.01 |
| C#CCC1=C(C)C(OC(=O)C2C(C=C(C)C)C2(C)C)CC1=O (stereo not drawn) | 0.932 |
| CCOc1ccccc1OS(=O)(=O)NC(=O)Nc1nc(OC)cc(OC)n1 | 0.993 |
| CNC(=O)Oc1cc(C)cc(C(C)C)c1 | 1.04 |
| CCCCN(CC)c1c([N+](=O)[O-])cc(C(F)(F)F)cc1[N+](=O)[O-] | 0.99 |
| O=C(O)CCl | 0.947 |
| CC[C@H](C)[C@H]1O[C@]2(C=C[C@@H]1C)C[C@@H]1C[C@@H](C/C=C(\C)[C@@H](O[C@H]3C[C@H](OC)[C@@H](O[C@H]4C[C@H](OC)[C@@H](NC)[C@H](C)O4)[C@H](C)O3)[C@@H](C)/C=C/C=C3\CO[C@@H]4[C@H](O)C(C)=C[C@@H](C(=O)O1)[C@]34O)O2.O=C(O)c1ccccc1 | 0.322 (active) |
| CON(C)C(=O)Nc1ccc(Cl)c(Cl)c1 | 1 |
| CCCCOC(=O)[C@@H](C)Oc1ccc(Oc2ccc(C#N)cc2F)cc1 | 0.975 |
| Clc1cc(Cl)c(Cl)c(Cl)c1 | 1.02 |
| CN(C)C(=O)Nc1cccc(C(F)(F)F)c1 | 1.02 |
| CN(C)C(=O)Nc1cccc(OC(=O)NC(C)(C)C)c1 | 0.883 |
| CCOP(=O)(NC(C)C)Oc1ccc(SC)c(C)c1 (stereo not drawn) | 0.931 |

| Structure (SMILES) | growth AUC |
| --- | --- |
| ClCC(Br)CBr (stereo not drawn) | 0.957 |
| O=[N+]([O-])c1c(Cl)c(Cl)cc(Cl)c1Cl | 0.992 |
| CCS(=O)c1c(C#N)nn(-c2c(Cl)cc(C(F)(F)F)cc2Cl)c1N (stereo not drawn) | 0.959 |
| CNC(=O)Oc1cccc2c1OC(C)(C)C2O (stereo not drawn) | 0.998 |
| CCOP(=O)(SC(C)CC)N1CCSC1=O (stereo not drawn) | 0.996 |
| CCOP(=O)(OCC)ON1C(=O)c2cccc3cccc(c23)C1=O | 0.683 (active) |
| O=C(O)C(F)(F)C(F)(F)C(F)(F)C(F)(F)C(F)(F)C(F)(F)F | 1.02 |
| O=S1OC[C@@H]2[C@H](CO1)[C@]1(Cl)C(Cl)=C(Cl)[C@@]2(Cl)C1(Cl)Cl (stereo partly drawn) | 0.903 and 0.899 |
| O=C(O)c1ccccc1C(=O)Nc1cccc2ccccc12 | 0.993 |
| CCCCN(CCCC)SN(C)C(=O)Oc1cccc2c1OC(C)(C)C2 | 1.03 |
| C[n+]1ccc(-c2cc[n+](C)cc2)cc1.O.[Cl-].[Cl-] | 1.03 |
| CCC(C)(CC)c1cc(NC(=O)c2c(OC)cccc2OC)on1 | 0.965 |
| CNC(=O)Oc1cc(C)c(SC)c(C)c1 | 0.989 |
| COC(=O)C(C)(Cl)Cl | 0.968 |
| Cc1cc(Cl)ccc1N=CN(C)C | 1.02 |
| Nc1cc(Cl)cc(Cl)c1 | 1.04 |
| CCCCCCCCCc1ccc(O)cc1 | 0.289 (active) |
| COc1c(Cl)ccc(Cl)c1Cl | 0.99 |
| CC(C)(C)c1cc([N+](=O)[O-])cc([N+](=O)[O-])c1O | 0.876 |
